# Results from PubChem BioAssay.
# Active and inactive are the calls of the source.
# Legend:
# [1] = test system: PRMT1 (protein arginine N-methyltransferase 1); test: PRMT1 binders on small-molecule microarrays, primary screen, biochemical, small-molecule microarray, 635 nm fluorescence (AID 1088); conditions: small-molecule microarray binding, higher = more signal;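 note: binding of Prmt1 protein to compounds spotted on small-molecule microarray slides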
# [2] = yeast growth modulation, basal conditions, primary screen, YJM789 clinical isolate, OD600, 24 h (AID 1089);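 note: growth of clinical yeast isolate S. cerevisiae YJM 789 seeded 1000 cells per well; test concentration not given here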; conditions: S. cerevisiae YJM789 growth, higher = more signal, called active from +8 up or from −8 down
# [3] = fission yeast growth modulation, primary screen, strain 972, OD600, 24 h, no modulator (AID 1090);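 note: basal condition with compound alone and no growth modifier present; test concentration not given here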; conditions: S. pombe 972 growth, higher = more signal, called active from +8 up or from −8 down
# [4] = S. cerevisiae growth modulation with rapamycin, primary screen, strain BY4716, OD600, 96 h (AID 1091); conditions: higher = more signal, called active from +8 up or from −8 down; note: test concentration not given here
# [5] = target: Torsin-1A-interacting protein 2 (Homo sapiens) (UniProt Q8NFQ8); test: LULL1 binders on small-molecule microarray, primary screen, cell lysate, human LULL1 lysate, 635/667 nm fluorescence (AID 1092); conditions: hLULL1 lysate binding, 635 nm fluorescence, higher = more signal;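 note: probe is lysate of COS7 cells overexpressing human LULL1; score merges per-feature 667 nm fluorescence with signal-to-noise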
# [6] = E. coli growth modulation, two-sided OD650, primary screen, E. coli filamentation project, strain DRC41, 24 h (AID 1093); conditions: OD650, 24 h, higher = more signal, called active from +8 up or from −8 down;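 note: MC1000 strain lacking acrAB efflux and sulA so SOS filamentation is blocked; test concentration not given here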
# [7] = small-molecule microarray binders of probe aLefty2, primary screen, biochemical, biotinylated probe, 635/667 nm fluorescence (AID 1094); conditions: higher = more signal;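 note: score merges spot fluorescence near 667 nm with spot signal-to-noise ratio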
# [8] = test system: Noggin (protein binding on small-molecule microarray); test: Noggin binders on small-molecule microarray, primary screen, biochemical, 635/667 nm fluorescence (AID 1095); conditions: 635 nm fluorescence, higher = more signal;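 note: score merges 667 nm feature fluorescence with signal to noise over triplicate slides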
# [9] = target: Neurogenic locus notch homolog protein 3 (Homo sapiens) (UniProt Q9UM47); test: NOTCH3 binders on small-molecule microarray, primary screen, biochemical, 635/667 nm fluorescence (AID 1096); conditions: NOTCH3 binding, 635 nm fluorescence, higher = more signal
# [10] = small-molecule microarray binders of probe aEGFR, primary screen, biochemical, biotinylated probe, 635/667 nm fluorescence (AID 1097); conditions: higher = more signal;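 note: probe is a biotinylated anti-EGFR antibody binding compounds printed on slides; score combines fluorescence near 667 nm and signal to noise of each spot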
# [11] = test system: Plasmodium falciparum Sir2 (PF13_0152, Sir2A); test: pfSir2 binders on small-molecule microarrays, primary screen, biochemical, small-molecule microarray, 635 nm fluorescence (AID 1098); conditions: small-molecule microarray binding, fluorescence 635 nm; higher = more signal;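 note: score merges spot fluorescence intensity with its signal-to-noise ratio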
# [12] = small-molecule microarray binders of probe aDKK1, primary screen, biochemical, biotinylated probe, 635/667 nm fluorescence (AID 1099); conditions: higher = more signal;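 note: score merges 667nm spot fluorescence with signal to noise across triplicate slides; reference of the scale not given here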
# [13] = small-molecule microarray binders of probe aCHRDL2, primary screen, biochemical, biotinylated probe, 635/667 nm fluorescence (AID 1100); conditions: higher = more signal
# [14] = splicing luciferase reporter signal modulators, primary screen, spliceosome inhibition project, cell-based, HEK293, splice +/- reporter (AID 1101); conditions: luminescence, 24 h, higher = more signal, called active from +8 up or from −8 down;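 note: HEK293 cells carrying a splicing-competent luciferase reporter gene; test concentration not given here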
# [15] = target: Fibroblast growth factor 10 (Homo sapiens) (UniProt O15520); test: FGF10 binders on small-molecule microarrays, primary screen, biochemical, small-molecule microarray, 635 nm fluorescence (AID 1102); conditions: FGF10 binding, fluorescence 635 nm, higher = more signal
# [16] = test system: glycogen synthase kinase-3 (GSK3A per assay name; protocol says GSK3B); test: GSK3 binders on small-molecule microarrays, primary screen, biochemical, small-molecule microarray, 635 nm fluorescence, GSK3A (AID 1103); conditions: small-molecule microarray binding, fluorescence 635 nm; higher = more signal; note: the record names both GSK3A and GSK3B
# [17] = target: Epidermal growth factor receptor (Homo sapiens) (UniProt P00533); test: EGFR binders on small-molecule microarrays, primary screen, biochemical, small-molecule microarray, 635 nm fluorescence (AID 1104); conditions: EGFR binding, higher = more signal;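 note: score merges 667 nm emission intensity with spot signal to noise over triplicate slides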
# [18] = target: Follistatin-related protein 3 (Homo sapiens) (UniProt O95633); test: FSTL3 binders on small-molecule microarrays, primary screen, biochemical, small-molecule microarray, 635 nm fluorescence (AID 1105); conditions: FSTL3 binding, higher = more signal;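 note: score merges emission near 667 nm and signal to noise per printed spot across three slides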
# [19] = target: Dickkopf-related protein 1 (Homo sapiens) (UniProt O94907); test: DKK1 binders on small-molecule microarrays, primary screen, biochemical, small-molecule microarray, 635 nm fluorescence scan (AID 1106); conditions: DKK1 binding, higher = more signal;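 note: score merges emission near 667 nm with signal to noise over three replicate slides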
# [20] = test system: Inhibin beta A chain (activin A); test: INHBA (activin A) binders on microarrays, primary screen, biochemical, small-molecule microarray, 635 nm fluorescence scan (AID 1107); conditions: small-molecule microarray binding, higher = more signal;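 note: mouse activin A protein probed at 4.33 µg/mL on printed slides; score merges bound-protein fluorescence near 667 nm with spot signal-to-noise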
# Neurogenic locus notch homolog protein 3 (Homo sapiens), sequence (Q9UM47 whole entry, looked up): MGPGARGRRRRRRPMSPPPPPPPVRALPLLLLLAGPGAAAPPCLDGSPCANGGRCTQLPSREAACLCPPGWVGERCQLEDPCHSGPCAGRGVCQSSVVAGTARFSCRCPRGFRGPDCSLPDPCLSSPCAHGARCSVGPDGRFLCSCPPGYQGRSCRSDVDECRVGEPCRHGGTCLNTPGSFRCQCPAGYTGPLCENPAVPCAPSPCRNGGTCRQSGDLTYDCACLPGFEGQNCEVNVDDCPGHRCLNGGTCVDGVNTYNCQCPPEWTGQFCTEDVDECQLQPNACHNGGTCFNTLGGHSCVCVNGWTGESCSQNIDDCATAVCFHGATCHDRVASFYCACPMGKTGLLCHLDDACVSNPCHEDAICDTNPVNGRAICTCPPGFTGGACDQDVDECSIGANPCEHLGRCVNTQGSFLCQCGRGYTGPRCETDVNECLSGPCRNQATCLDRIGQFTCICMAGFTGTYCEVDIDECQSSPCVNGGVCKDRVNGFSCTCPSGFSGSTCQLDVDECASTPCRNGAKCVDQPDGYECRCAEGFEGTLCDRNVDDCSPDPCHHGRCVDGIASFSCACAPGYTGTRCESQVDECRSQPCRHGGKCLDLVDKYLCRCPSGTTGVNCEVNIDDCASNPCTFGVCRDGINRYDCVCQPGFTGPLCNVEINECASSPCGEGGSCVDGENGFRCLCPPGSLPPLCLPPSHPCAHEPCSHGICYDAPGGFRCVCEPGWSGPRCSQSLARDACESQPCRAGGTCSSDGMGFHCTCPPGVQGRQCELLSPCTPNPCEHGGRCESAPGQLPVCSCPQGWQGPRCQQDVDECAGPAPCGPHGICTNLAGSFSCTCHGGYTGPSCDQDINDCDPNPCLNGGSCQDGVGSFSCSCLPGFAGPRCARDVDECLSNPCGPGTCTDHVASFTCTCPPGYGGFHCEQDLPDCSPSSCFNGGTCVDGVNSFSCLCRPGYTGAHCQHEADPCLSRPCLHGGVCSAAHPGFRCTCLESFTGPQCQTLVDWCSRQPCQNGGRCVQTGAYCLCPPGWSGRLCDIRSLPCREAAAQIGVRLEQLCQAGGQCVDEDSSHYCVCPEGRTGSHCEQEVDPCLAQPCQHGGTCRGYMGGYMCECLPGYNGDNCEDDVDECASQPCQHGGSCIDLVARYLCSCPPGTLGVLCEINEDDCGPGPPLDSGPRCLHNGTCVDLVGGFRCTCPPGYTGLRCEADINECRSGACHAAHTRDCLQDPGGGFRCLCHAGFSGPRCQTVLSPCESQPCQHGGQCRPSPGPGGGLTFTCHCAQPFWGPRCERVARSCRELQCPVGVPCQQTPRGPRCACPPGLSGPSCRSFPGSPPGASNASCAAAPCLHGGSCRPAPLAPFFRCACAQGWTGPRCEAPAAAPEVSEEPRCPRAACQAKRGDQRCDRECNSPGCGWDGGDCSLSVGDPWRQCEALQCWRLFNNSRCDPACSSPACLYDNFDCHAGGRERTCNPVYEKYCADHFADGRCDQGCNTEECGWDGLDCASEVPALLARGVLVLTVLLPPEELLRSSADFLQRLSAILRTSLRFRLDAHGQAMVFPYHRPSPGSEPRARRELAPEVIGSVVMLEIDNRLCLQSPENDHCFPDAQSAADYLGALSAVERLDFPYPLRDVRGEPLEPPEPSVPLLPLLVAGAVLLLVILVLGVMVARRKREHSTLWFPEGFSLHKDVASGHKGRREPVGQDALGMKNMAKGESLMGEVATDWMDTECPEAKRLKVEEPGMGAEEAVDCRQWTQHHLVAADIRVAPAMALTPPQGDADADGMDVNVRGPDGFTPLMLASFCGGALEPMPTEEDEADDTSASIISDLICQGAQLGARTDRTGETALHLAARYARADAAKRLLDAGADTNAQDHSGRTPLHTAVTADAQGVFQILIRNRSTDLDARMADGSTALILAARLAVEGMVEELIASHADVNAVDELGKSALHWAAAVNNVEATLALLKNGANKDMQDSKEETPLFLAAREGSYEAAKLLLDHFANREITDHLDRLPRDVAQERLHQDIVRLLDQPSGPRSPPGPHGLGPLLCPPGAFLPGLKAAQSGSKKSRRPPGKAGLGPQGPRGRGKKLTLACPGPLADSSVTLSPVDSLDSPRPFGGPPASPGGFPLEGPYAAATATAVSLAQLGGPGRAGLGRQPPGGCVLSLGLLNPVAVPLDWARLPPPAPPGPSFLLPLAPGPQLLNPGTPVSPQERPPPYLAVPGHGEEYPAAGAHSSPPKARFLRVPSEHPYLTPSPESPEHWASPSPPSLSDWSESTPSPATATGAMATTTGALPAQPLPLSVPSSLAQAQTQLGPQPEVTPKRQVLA
# Follistatin-related protein 3 (Homo sapiens), sequence (O95633 whole entry, looked up): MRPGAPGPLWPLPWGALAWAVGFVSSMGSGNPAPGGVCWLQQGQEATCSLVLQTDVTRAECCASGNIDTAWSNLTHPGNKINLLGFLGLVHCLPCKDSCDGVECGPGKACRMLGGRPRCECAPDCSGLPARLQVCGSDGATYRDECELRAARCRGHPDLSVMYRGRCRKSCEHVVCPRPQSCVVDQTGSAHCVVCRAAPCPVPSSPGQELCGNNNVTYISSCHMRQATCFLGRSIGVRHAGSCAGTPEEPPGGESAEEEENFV
# Dickkopf-related protein 1 (Homo sapiens), sequence (O94907 whole entry, looked up): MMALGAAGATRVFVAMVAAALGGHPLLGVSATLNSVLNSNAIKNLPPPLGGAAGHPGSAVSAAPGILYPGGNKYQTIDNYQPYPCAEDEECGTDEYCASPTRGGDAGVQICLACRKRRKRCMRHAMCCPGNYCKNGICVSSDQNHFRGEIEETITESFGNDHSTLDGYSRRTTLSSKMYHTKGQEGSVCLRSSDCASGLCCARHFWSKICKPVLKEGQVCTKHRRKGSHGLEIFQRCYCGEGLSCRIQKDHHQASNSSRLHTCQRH
# Torsin-1A-interacting protein 2 (Homo sapiens), sequence (Q8NFQ8 whole entry, looked up): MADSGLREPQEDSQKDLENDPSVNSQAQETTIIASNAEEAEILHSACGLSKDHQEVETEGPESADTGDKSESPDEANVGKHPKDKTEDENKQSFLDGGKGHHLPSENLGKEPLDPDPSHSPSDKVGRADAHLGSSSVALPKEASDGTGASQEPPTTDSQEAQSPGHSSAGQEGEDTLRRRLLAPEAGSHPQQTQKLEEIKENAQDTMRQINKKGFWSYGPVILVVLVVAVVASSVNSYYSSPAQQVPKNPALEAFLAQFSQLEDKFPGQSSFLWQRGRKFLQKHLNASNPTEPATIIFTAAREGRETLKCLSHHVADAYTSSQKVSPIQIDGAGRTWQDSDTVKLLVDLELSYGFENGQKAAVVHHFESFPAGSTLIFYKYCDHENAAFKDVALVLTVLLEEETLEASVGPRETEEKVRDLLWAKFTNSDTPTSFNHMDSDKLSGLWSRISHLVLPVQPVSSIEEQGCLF
# Epidermal growth factor receptor (Homo sapiens), sequence (P00533 whole entry, looked up): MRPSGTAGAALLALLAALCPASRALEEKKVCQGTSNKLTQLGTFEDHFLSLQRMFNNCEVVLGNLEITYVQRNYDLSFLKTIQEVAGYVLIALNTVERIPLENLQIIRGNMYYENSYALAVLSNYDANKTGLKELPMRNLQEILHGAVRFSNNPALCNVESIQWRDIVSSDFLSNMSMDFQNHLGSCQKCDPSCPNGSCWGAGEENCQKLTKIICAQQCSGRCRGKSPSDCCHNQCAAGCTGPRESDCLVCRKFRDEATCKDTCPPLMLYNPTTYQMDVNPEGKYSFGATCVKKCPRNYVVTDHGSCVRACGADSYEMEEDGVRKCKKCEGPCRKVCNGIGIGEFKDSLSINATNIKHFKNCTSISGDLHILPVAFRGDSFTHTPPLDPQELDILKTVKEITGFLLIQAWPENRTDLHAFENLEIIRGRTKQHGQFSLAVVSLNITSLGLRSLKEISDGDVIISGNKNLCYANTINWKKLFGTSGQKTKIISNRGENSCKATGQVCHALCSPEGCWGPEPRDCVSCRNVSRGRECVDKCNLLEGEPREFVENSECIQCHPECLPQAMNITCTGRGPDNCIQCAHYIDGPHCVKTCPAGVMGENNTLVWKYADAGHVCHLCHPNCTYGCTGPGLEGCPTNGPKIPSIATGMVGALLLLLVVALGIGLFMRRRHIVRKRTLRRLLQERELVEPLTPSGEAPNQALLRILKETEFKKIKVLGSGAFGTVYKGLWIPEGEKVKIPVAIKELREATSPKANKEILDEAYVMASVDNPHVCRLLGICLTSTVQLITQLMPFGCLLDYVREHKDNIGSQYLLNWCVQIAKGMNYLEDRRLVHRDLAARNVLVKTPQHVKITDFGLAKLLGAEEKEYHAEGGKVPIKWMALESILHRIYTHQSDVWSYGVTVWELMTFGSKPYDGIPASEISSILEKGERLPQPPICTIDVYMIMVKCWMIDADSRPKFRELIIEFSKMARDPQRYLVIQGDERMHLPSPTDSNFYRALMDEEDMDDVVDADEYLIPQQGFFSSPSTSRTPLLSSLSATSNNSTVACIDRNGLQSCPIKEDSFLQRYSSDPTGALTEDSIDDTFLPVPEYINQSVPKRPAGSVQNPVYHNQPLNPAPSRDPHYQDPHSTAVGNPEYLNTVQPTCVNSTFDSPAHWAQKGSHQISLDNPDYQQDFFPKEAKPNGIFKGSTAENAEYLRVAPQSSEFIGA
# Fibroblast growth factor 10 (Homo sapiens), sequence (O15520 whole entry, looked up): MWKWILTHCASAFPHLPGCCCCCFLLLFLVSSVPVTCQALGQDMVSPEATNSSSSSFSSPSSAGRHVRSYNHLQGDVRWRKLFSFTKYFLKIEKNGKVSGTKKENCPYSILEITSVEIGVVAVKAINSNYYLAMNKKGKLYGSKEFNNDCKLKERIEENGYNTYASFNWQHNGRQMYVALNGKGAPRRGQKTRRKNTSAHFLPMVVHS
Compound,composite z-score [1],z-score [2],z-score [3],z-score [4],composite z-score [5],z-score [6],composite z-score [7],composite z-score [8],composite z-score [9],composite z-score [10],composite z-score [11],composite z-score [12],composite z-score [13],z-score [14],composite z-score [15],composite z-score [16],composite z-score [17],composite z-score [18],composite z-score [19],composite z-score [20]
[N-]=[N+]=Nc1ccccc1C[C@]1(C(=O)O)N=C(c2ccc(OCCCO)cc2)O[C@H]1c1ccccc1,1.34,3.9 (inactive),0.888 (inactive),0.712 (inactive),3.11,0.464 (inactive),0.0116,-0.0597,0.703,-0.0828,1.71,0.336,0.724,-0.918 (inactive),0.143,0.0096,-0.839,0.195,-0.689,0.86
COc1cc2c(cc1O)C(c1cccs1)N(Cc1sc3ccccc3c1Cl)CC2 (stereo not given),1.53,-0.642 (inactive),-1.93 (inactive),-1.63 (inactive),3.3,-0.31 (inactive),0.105,1.03,1.03,0.14,1.33,0.525,0.179,-0.861 (inactive),1.46,1.36,0.495,1.41,0.726,0.816
COc1ccc(CCNC(=O)[C@@]2(Cc3ccccc3I)c3ccccc3C(=O)N(Cc3ccccc3Cl)[C@H]2c2ccc(CO)cc2)cc1,1.46,-0.372 (inactive),-0.645 (inactive),-0.0387 (inactive),2.35,-1.3 (inactive),0.23,-0.383,0.0854,0.0284,1.79,0.316,0.646,-1.55 (inactive),0.202,-0.181,-0.662,-0.407,-0.735,0.0137
O=C1C2C=CC(C(O)c3cccc(O)c3)N(Nc3ccccc3)C2C(=O)N1c1ccccc1 (stereo not given),-0.413,0.629 (inactive),-0.581 (inactive),0.299 (inactive),2.92,-0.542 (inactive),0.005,-0.525,0.535,-0.0416,-0.131,0.305,0.272,-0.664 (inactive),0.134,-0.194,0.112,-0.0752,-0.347,0.959
NC(=O)[C@H]1[C@@H]2C(=O)O[C@@H](c3ccccc3)[C@@H](c3ccccc3)N2[C@@H](c2ccc(O)cc2)[C@]12C(=O)Nc1ccccc12,-0.472,0.446 (inactive),-0.732 (inactive),0.659 (inactive),2.99,0.13 (inactive),-0.139,-1.18,-1.03,-0.356,0.845,-0.352,0.561,-0.0764 (inactive),-1.07,-1.69,-1.15,-1.51,-1.34,-1.11
COCCOC(=O)N1C(=O)[C@@]2(c3cc(C#CCNC(N)=O)ccc31)[C@H](c1ccc(OCCO)cc1)N1[C@H](c3ccccc3)[C@H](c3ccccc3)OC(=O)[C@H]1[C@@H]2C(=O)NC[C@H](O)c1ccccc1,1.57,2.3 (inactive),3.07 (inactive),4.91 (inactive),2.44,0.925 (inactive),0.19,1.1,1.06,0.0671,1.4,0.26,0.788,0.38 (inactive),0.945,0.469,0.711,1.29,0.583,1.43
COCCCNC(=O)[C@@H]1c2ccccc2C(=O)N(C2Cc3ccccc3C2)[C@H]1c1ccc(CO)cc1,1.17,0.0011 (inactive),-0.471 (inactive),-0.559 (inactive),1.74,0.935 (inactive),-0.0237,0.163,-0.0847,-0.0549,0.122,0.299,0.186,0.0141 (inactive),0.639,1.04,0.172,0.121,0.447,0.952
NC(=O)[C@H]1[C@@H]2C(=O)O[C@@H](c3ccccc3)[C@@H](c3ccccc3)N2[C@@H](c2ccc(O)cc2)[C@]12C(=O)Nc1ccc(C#CC3=CCCCC3)cc12,1.45,1.42 (inactive),0.481 (inactive),2.1 (inactive),2.83,-1.32 (inactive),-0.185,0.186,0.169,-0.186,-0.165,-0.157,0.724,-1.67 (inactive),0.0647,-0.229,-0.433,-0.0656,-0.0761,0.0756
CO[C@H]1O[C@H](CO)[C@@H](OC(=O)Nc2cccc(F)c2)[C@H](OC(=O)Nc2ccccc2-c2ccccc2)[C@H]1OC(=O)Nc1ccccc1-c1ccccc1,1.54,-0.455 (inactive),2.19 (inactive),1.39 (inactive),3.08,-0.158 (inactive),0.0361,0.928,1.06,-0.0225,1.26,0.255,0.735,4.28 (inactive),1.46,1.33,0.321,1.3,0.585,0.664
COC(=O)C(CC#Cc1ccc2c(c1)[C@]1(C(=O)N2)[C@H](c2ccc(O)cc2)N2[C@H](c3ccccc3)[C@H](c3ccccc3)OC(=O)[C@H]2[C@@H]1C(=O)N1CCCCCCC1)C(=O)OC,1.53,-1.87 (inactive),-1.29 (inactive),-0.939 (inactive),4.02,0.88 (inactive),1.5,1.91,1.14,0.804,1.48,2.23,1.22,-0.83 (inactive),0.869,1.32,0.765,1.54,1.22,1.77
